This passage reports sensor-assay potency score (higher = more potent) results from the OligoGym collection.
Also: reference of the scale not given here.

The first assay has as its target TAF5. Nature of the assay: pooled miR-30 sensor sort-seq; sequence = guide strand. Conditions: shRNA.
For TTGAATCTGCAAAACCTCCAGC, the sensor-assay potency score (higher = more potent) turned out to be 0.0484.
The same measure, in the same setting: the value for TAAGACTAGATAATACTCGTAG was 0.809; that for TAAGTGAACAGACTGTATCAGT was -0.556; that for TAATCGAACTGTATTATCCATT was -0.885.
The same measure, in the same setting: with TTGTTTGACACTACGAAGCTTT the figure was 0.143; with TAATACTCGTAGGTCATCCTGG, 0.422.
Same read-out and setting: with TAGTATTCTTCATACATTGTGG the figure was -0.781; with TATCTTATCCAACTTATCTGAA, -0.846.
TATCTGTTGCTTACTACGCGGC returned a sensor-assay potency score (higher = more potent) of -0.346.
Same read-out and setting: with TTATCTTATCCAACTTATCTGA the figure was -0.244; with TATCTGAATCTTTCAACTCAGG, -1.06.
Same read-out and setting: with TTGATTGTAGACTAGCTCCAAG the figure was -0.676.

In another assay the target is TARBP2. The description is as above. Particulars: shRNA.
In turn, TTTCGAAGACCATCCAGGCGGG yielded a sensor-assay potency score (higher = more potent) of -0.916.
Still for that read-out and setting: the value for TTGCAGAGCCATGACACACAGT was -0.909.
TGAATTTCGTAGAGAATCCCAG had a sensor-assay potency score (higher = more potent) of -0.515.
Same read-out and setting: with TTCTCTCCTACTGAATTTCGTA the figure was -0.854.
Still for that read-out and setting: with TAGGACTACAGATGGAACTGGG the figure was 0.0896; with TGCTGCAGCAGTAAAAACCGGA, -0.386.
Still for that read-out and setting: with TTTCTGCACCACCAGCTCCTGC the figure was -1.56; with TATTCTGGTCCCATACTCCTGC, 0.18; with TCGTACACAGGCGTCTTCCCTA, -0.68.
Consider TTTGAGAAGGTCGTACACAGGC, for which the sensor-assay potency score (higher = more potent) is -0.0476.
In turn, TTTCGTAGAGAATCCCAGGTGC gave a sensor-assay potency score (higher = more potent) of 0.652.
The same measure, in the same setting: the value for TCCTGCAGAAGGCTGATCGGGG was -1.33.
